Rows were chosen to be rich in hits. Some 1.4% of all compounds tested hit in one or more screens of this group.
BRCA1 expr act = activators of BRCA1 expression | MCF7-BRCA1-FFLuc reporter, luminescence, 48 h; response scale: scaled: vehicle 0%, 10 µM genistein 100% | AID 624202 | 380,000 tested, 1.1% active | Potency, µM (titrated, usually from 46.1 µM), inactives show at the highest dose activation, most hits filed as activators; also: potency is read from the fitted curve at half-maximal effect; nearly all actives have a fitted effect of over 80% in size
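MCF7-BRCA1-FFLuc, 2000 cells/well; 2 h attach, 37 °C/5% CO2; compound 48 h; luciferase substrate 15 min; luminescence end-point. Norm. to genistein 10 microM max activation and DMSO; concentration-response curves fitted.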
N370S GC = N370S glucocerebrosidase modulation, Gaucher chaperone candidate | N370S GC spleen homogenate, 4MU-glucoside fluorescence | 330,000 tested, 0.092% active | Potency, µM (top dose mostly 59.4 µM), for inactives: at the top dose activity change, negative = inhibition, actives largely listed as inhibitors | AID 2101 | P04062;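 also: potency is read from the fitted curve at half-maximal effect; 0% = full enzyme activity and -100% = no enzyme basal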
GLS inh = inhibitors of human glutaminase (GLS) | Potency, µM (highest dose often 45.5 µM), inactives show at the top dose activity change, negative = inhibition, most hits filed as inhibitors | GLS enzymatic activity, qHTS titration | 410,000 tested, 0.21% active | O94925 | AID 624170; also: potency is read from the fitted curve at half-maximal effect; % is scaled to controls: 0 for no effect and ±100 for the full control effect
Target sequence (O94925 whole entry, looked up): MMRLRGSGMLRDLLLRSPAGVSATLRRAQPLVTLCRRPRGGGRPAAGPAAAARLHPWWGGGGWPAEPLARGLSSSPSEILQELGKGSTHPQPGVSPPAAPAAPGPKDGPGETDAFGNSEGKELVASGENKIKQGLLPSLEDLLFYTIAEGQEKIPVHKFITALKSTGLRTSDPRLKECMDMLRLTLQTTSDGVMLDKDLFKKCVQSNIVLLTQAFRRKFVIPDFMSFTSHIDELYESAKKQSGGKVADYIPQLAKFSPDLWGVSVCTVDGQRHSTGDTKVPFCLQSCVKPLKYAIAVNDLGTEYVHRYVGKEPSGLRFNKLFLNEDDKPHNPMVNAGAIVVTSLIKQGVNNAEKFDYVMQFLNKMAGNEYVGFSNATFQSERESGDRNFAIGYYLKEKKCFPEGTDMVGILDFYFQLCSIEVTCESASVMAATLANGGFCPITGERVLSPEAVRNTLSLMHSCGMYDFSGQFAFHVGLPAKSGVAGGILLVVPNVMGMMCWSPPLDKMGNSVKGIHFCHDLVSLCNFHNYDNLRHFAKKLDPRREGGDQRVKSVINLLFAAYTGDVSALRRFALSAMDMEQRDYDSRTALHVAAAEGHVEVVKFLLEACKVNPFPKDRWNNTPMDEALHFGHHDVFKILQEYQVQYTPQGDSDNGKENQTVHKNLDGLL
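hKGA; 45 mM KH2PO4 pH 8.2 + 0.02% Tween-20; cpd via pin tool; 1 mM Gln soln; GluOx/HRP/Amplex Red; RT 30 min; fluor. t0 & final.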
p53 reactivator = mutant p53 re-activation in reporter cells. H1299 p53-A138V BP100-luciferase reporter, luminescence, 24 h. 320,000 tested, 0.063% active. Potency, µM (highest dose often 92.2 µM), inactives show top-dose activity change, positive = activation, most hits filed as activators; also: potency is read from the fitted curve at half-maximal effect; % of control where 0% means no effect; nearly all actives have a fitted effect of over 45% in size
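H1299 (p53-null), stable ts p53-A138V + BP100-Luc; 1000 cells/well, Opti-MEM/10% FBS; cpd 4 pt, 1:5; 24 h, 37 deg C, 5% CO2; detection reagent 10 min RT; luminescence.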
TCR act = T cell receptor activation. primary human leukocytes, anti-CD3, IL-2 HTRF, 48 h. Potency, µM (top dose mostly 9.22 µM), for the others: at the highest dose activation of IL-2 secretion, usual class: activators. 330,000 tested, under 10 active; also: % of control where 0% means no effect
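Human primary leukocytes + a-CD3 beads + cpd, 48 hr; IL-2 in supernatant by HTRF (ex 320nm / em 665nm). No co-stimulatory signal supplied.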
TSHR antagonist = blocks TSH signaling through the human TSH receptor; AID 504810; TSHR-expressing cells, TSH-stimulated cAMP HTRF, 2 h; hits give low values; activity change, negative = inhibition, % at 11.5 µM; 330,000 tested, 0.2% active; P16473;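 active = activity change below a set negative limit, meaning inhibition stronger than a set level, cut at about -70% in these data; inconclusive = activity change between two set negative limits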; also: % is scaled to controls: 0 for no effect and ±100 for the full control effect
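Cell-based HTRF cAMP assay; TSHR cells + compound, TSH EC80 (4nM final), 2 h, 37 deg C. Lysis with anti-cAMP cryptate and cAMP-d2, 30 min RT, read 665/620 nm.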
* marks the source's active call; other numbers are inactive results; ? = inconclusive; . = no result shown; [ ] = dose if it differs, or a comment. Unless noted, calls follow the shape of the dose curve; as a rule, active = well fitted curve in the direction sought with a large enough effect; inconclusive = small, poorly fitted or top-dose-only effect, or another doubt; inactive = no such curve, though single readings can be large; an effect the other way counts as inactive or inconclusive.

SMILES	BRCA1 expr act	N370S GC	GLS inh	p53 reactivator	TCR act	TSHR antagonist
CC(=O)N1c2ccc(S(=O)(=O)NCCC(=O)Nc3ccc(C)c(Cl)c3)cc2CC1C (stereo not drawn)	-35%	-4%	2%	22%	-18%	-2
CC(C)Oc1cccc(C(=O)Nc2ccc(-c3nc4cc(Cl)cc(Cl)c4o3)cc2)c1	.	.	0%	.	.	.
C/C(=N/NC(=O)c1cccs1)c1ccco1	13µM*	4%	7%	?	-2%[46.1 µM]	2
Nc1c(Br)cc(/C=C2\C=Cc3ccccc32)cc1Br	-4%	.	.	.	.	.
O=C(Nc1ccc2nc(-c3cccs3)c(-c3cccs3)nc2c1)N1CCCCC1	-5%	.	.	.	.	.
Cc1cc2ncc(-c3cccc(Cl)c3)cn2n1	0%	1%	-2%	6%	0%	4
C[n+]1ccnc2cc(Cl)ccc21	-79%	.	.	.	.	.
CCOc1ccccc1NC(=O)Cc1csc(COc2cccc(C)c2)n1	.	.	1%	.	.	.
O=C(Nc1nnc([C@@H]2C[C@H](O)[C@@H](CO)O2)s1)c1cccc2ccccc12	8.9µM*	.	-1%	.	.	.
O=C(N/N=C/c1c[nH]c2ccccc12)c1cccc(O)c1	13µM*	-6%	0%	11%	1%	-4
S=C(Nc1ccccn1)c1ccccn1	7.1µM*	-6%	50%	?	4%	0
Cc1cc(-c2ccccc2)nc(N2CCC(C(=O)NC(C)C)CC2)n1	2µM*	1%	-2%	8%	-3%	8
COc1ccc(C(=O)Nc2nc3ccc(OC)cc3s2)cc1	2.2µM*	-12%	-8%	-57%	6%	-7
CCCn1c(SCCC(=O)O)nc2ccccc21	-2%	21%	-9%	2%	1%	3
COc1ccc(NC(=O)c2cc(S(=O)(=O)NCCC3=CCCCC3)ccc2F)cc1	.	.	-1%	.	.	.
Fc1ccc(CSc2nnc(-c3ccccn3)o2)cc1	4µM*	2%	1%	17%	-4%	-6
Cc1nc(CSc2ccc(Cl)cc2)cc(NCc2ccccc2)n1	?	-3%	2%	3%	-2%	-13
Cc1cccc(-c2nnc(NC(=O)c3ccco3)s2)c1	?	-4%	-9%	?	-15%	1
Cn1cc(/C=C/c2ccnc3ccccc23)c2ccccc21	0%	.	.	.	.	.
Cc1ccc(C(=O)Nc2ccc(N3CCOCC3)nc2N2CCOCC2)cc1	13%	2%	1.1µM*	-5%	4%	3
Cn1c(SCc2ccc(F)cc2)nnc1-c1cccs1	4.5µM*	-3%	6%	14%	-6%	-7
CCOc1ccc(N(CC(=O)Nc2ccc(CC)cc2)S(=O)(=O)c2c(C)[nH]c(=O)[nH]c2=O)cc1	0%	3.5µM*	18%	-4%	-5%	8
Cc1ccc2c(=O)c(C(=O)NCc3cccs3)c[nH]c2c1	11µM*	?	-12%	22%	9%[46.1 µM]	-8
Cc1nnc(SCC(=O)NC(=O)Nc2ccc3c(c2)OCCO3)n1N	10µM*	8%	6%	17%	4%	-17
CC(C)(C)NC(=O)N1CCN(c2nc3ccc(Cl)cc3s2)CC1	10µM*	-9%	-6%	4%	5%	-9
SMILES	BRCA1 expr act	N370S GC	GLS inh	p53 reactivator	TCR act	TSHR antagonist
CCCOc1ccc(-c2nnc(N)s2)cc1	4.5µM*	25%	10%	?	-2%	-1
ON=C1CCCCC1	.	-2%	.	.	.	.
O=C(COc1ccccc1C(=O)Nc1ccccc1)Nc1ccccc1-c1ccccc1	-48%	.	.	.	.	.
Cc1nnc(-c2ccc(N3CCCCCC3)c([N+](=O)[O-])c2)o1	22µM*	5%	-15%	8%	4%	-9
CC(NC(=O)Cn1ncc(Cl)c(Cl)c1=O)C12CC3CC(CC(C3)C1)C2 (stereo not drawn)	-76%	-17%	-1%	-21%	8%[46.1 µM]	-100*
CC(=O)c1cccc(NC(=O)c2cc(C(C)C)on2)c1	3.2µM*	3%	-4%	?	0%	-5
CCSC[C@H](NC(=O)[C@H](C)N)C(=O)N[C@@H](CC(=O)O)C(=O)N[C@H](C(=O)N[C@@H](C)C(=O)N[C@H](C(=O)N[C@@H](CSCC)C(=O)N[C@H](C(=O)N[C@H](C(=O)N[C@@H](Cc1cnc[nH]1)C(=O)N[C@@H](CCCNC(=N)N)C(=O)N[C@@H](CC(C)C)C(=O)N[C@@H](C)C(=O)NCC(=O)N[C@@H](CC(C)C)C(=O)N[C@@H](CC(C)C)C(=O)N[C@@H](CO)C(=O)N[C@@H](CCCNC(=N)N)C(=O)N[C@@H](CO)C(=O)NCC(=O)NCC(=O)N[C@H](C(=O)N[C@H](C(=O)N[C@@H](CCCCN)C(=O)N[C@@H](CC(N)=O)C(=O)N[C@@H](CC(N)=O)C(=O)N[C@@H](Cc1ccccc1)C(=O)N[C@H](C(=O)N1CCC[C@H]1C(=O)N[C@H](C(=O)N[C@@H](CC(N)=O)C(=O)N[C@H](C(=O)NCC(=O)N[C@@H](CO)C(=O)N[C@@H](CCCCN)C(=O)N[C@@H](C)C(=O)N[C@@H](Cc1ccccc1)C(N)=O)C(C)C)[C@@H](C)O)C(C)C)C(C)C)C(C)C)[C@@H](C)O)C(C)C)[C@@H](C)O)[C@@H](C)O	.	3%	.	.	.	.
O=C(Cc1ccc(Cl)cc1)Nc1ccc(N2CCCC2)cc1	-9%	1%	-4%	2%	0%	8
N/C(=N\OC(=O)c1ccccc1)c1ccncc1	-1%	5%	0%	3%	5%	-2
O=C(NC1CC1)c1cc2cc3ccccc3nc2s1	5µM*	-3%	-1%	20%	2%	-5
CC(=O)Nc1ccc2c(c1Br)Cc1ccccc1-2	3.2µM*	.	13%	.	-10%	.
Cc1cccc(CNc2ccnc(-c3ccoc3)n2)c1	.	5%	.	.	.	.
COC(=O)CCC(=O)OC1(C)C(=O)C=C2C=C(c3ccsc3)OC=C2C1=O (stereo not drawn)	4%	9%	13µM*	.	1%	.
CC(C)(C)C(=O)N1CCc2cc(-c3csc(N)n3)ccc21	-64%	16%	22%	-4%	7%	-20
O=C(CCCc1ccccc1)N1CCN(C2CCCCC2)CC1	5µM*	-7%	4%	.	.	7
Oc1oc(-c2ccccc2)nc1C=Nc1ccccc1	35%	13%	14%	7%	1%	-1
COc1ccccc1NC(=O)c1nc(SCc2ccccc2F)ncc1Cl	5%	.	.	.	.	.
Cc1ccc(S(=O)(=O)N2CCN(c3nc(-n4cccn4)nc4ccccc34)CC2)cc1	27%	.	.	.	.	.
CN(Cc1ccccc1)S(=O)(=O)c1ccc(OCC(=O)NCc2ccccn2)cc1	-13%	1%	-2%	-4%	0%	-104*
C/C(=N/NC(=O)c1ccc2c(c1)OCO2)c1cccc([N+](=O)[O-])c1	5µM*	-16%	1%	29%	-25%	-3
CCC(=O)Nc1cccc(C2=NOC3(C2)C[C@@H](C(N)=O)N(C(=O)COc2ccc(Cl)cc2)C3)c1 (stereo partly drawn)	-3%	2%	3%	-1%	4%	-1
Cc1ccccc1N1C(=O)CC(N(O)c2ccccc2)C1=O (stereo not drawn)	0%	-12%	25%	29%	.	6
CC(C)COc1ccc(C(=O)Nc2ccc(SC(F)F)cc2)cc1	8.9µM*	-5%	-4%	?	0%[46.1 µM]	-6
COc1ccc(C(=O)COc2ccc(F)cc2)c(O)c1	11µM*	4%	0%	17%	-5%	-7
